Screens as filed in PubChem.
The full list was thinned out, with hits kept by preference.
CD11b adhes inh = inhibitors of human CD11b/CD18 binding to fibrinogen; P05107+P11215; K562 CD11b/CD18 adhesion to fibrinogen, ATPlite luminescence; Mn2+ added to activate the integrin; inhibition, % at 10 µM; actives 0.54% (n = 93,000);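 active = primary inhibition of 50% or more at 10 µM, then 40% or more on retest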
Ecoli WT expand = E. coli BW25113 growth inhibition, expanded screen. OD600 absorbance. growth inhibition, % at 100 µM. actives 0.15% (n = 98,000). AID 710;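 active = growth inhibition above about 50% at one test dose, limit read from the data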;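 also: growth measured after 20 h incubation at 37 °C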
Mac1 fbg enh = increases human CD11b/CD18 adhesion to fibrinogen; P05107+P11215; K562 CD11b/CD18 adhesion to fibrinogen, ATPlite luminescence; activation, % at 10 µM; actives 0.07% (n = 93,000); AID 1499;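 active = 10 µM primary screen giving 50% or more activity, confirmed by 40% or more on retest at that dose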
Cav32 inh = human Cav3.2 channel inhibition, primary screen; Cav3.2-expressing cells, Fluo-4 calcium fluorescence FDSS; active compounds read low; B-score at 10 µM; AID 449739; actives 4% (n = 100,000); O95180;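 active = single-dose well whose peak fluorescence ratio is a statistical outlier from its plate by either plate-standardised score or position-corrected B-score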
* = called active by the depositor; nt = no result given.

SMILES	CD11b adhes inh	Ecoli WT expand	Mac1 fbg enh	Cav32 inh
O=S(=O)(Nc1nccs1)c1ccc(Cl)cc1	-4	18	1	-3.4*
O=C(Cn1cnc([N+](=O)[O-])n1)N/N=C/c1cccc2ccccc12	-6	nt	2	nt
Cc1ccc(NC(=O)COC(=O)C2CC3C=CC2C3)cc1S(=O)(=O)N1CCCCC1 (centres undefined)	61	nt	0	nt
Cc1ccc(-n2c(CNc3ccc(F)cc3)nnc2SCC(=O)NCc2ccco2)cc1	0	2	-1	-5.2*
O=[N+]([O-])c1cc(Br)c(O)c(/C=N/Nc2nnnn2-c2cccc3ccccc23)c1	88*	19	-8	-9.3*
Cc1ccccc1N1CCN(S(=O)(=O)c2ccccc2)CC1	nt	nt	nt	-4.6*
COc1ccc(-c2cc(-c3cc(OC)ccc3O)[nH]n2)cc1	-39	22	1	-4.5*
COc1ccc(CCNC(=O)C2CC3Cn4c(nc5ccccc54)C3N2c2ccccc2)cc1 (centres undefined)	nt	nt	nt	-0.035
CC(NC(=S)Nc1ccc(F)cc1)C(c1cccs1)N1CCOCC1 (centres undefined)	nt	nt	nt	0.091
C=C1CCN([C@H](C(=O)NCc2ccc(OC)cc2)C(C)C)S(=O)(=O)c2ccccc21	nt	nt	nt	1
CCOc1ccc2noc3c2c1C(=O)c1ccccc1-3	0	6	4	-5.7*
COc1ccccc1NC(=O)c1nn(-c2cccc(C(F)(F)F)c2)ccc1=O	nt	-10	nt	nt
COc1cc(/C=C(/C#N)C(=O)NCCc2c[nH]c3ccccc23)ccc1OCc1ccccc1F	-7	-12	-2	-0.3
Cn1c(SCc2nc(-c3ccccc3)no2)nnc1-c1ccco1	nt	4	nt	0.68
COc1ccc(N(CC(=O)NC2CCCC2)C(=O)Cn2nnc(-c3ccc(C)cc3)n2)cc1	nt	-11	nt	-6.7*
CC1(C(=O)N2CC3(CC(c4cccc(NC(=O)CC(c5ccccc5)c5ccccc5)c4)=NO3)C[C@@H]2C(N)=O)CC1 (some centres undefined)	nt	nt	nt	-0.011
CCOC(=O)CN1C(=O)CN(c2ccc(C)c(C)c2)C1=O	-2	nt	5	nt
CCn1ncc(/C=N\NC(=O)c2ccc3c(c2)c(C)c(C)n3Cc2ccccc2)c1C	19	-9	-4	-5.7*
CC(C)N(C(=O)CSc1nnnn1C1CCCC1)C(C)C	-6	-1	-2	-3.7*
Cc1ccc(C(=O)N[C@@H](C)CN2C3=NC[C@H](C)N3C[C@H]2Cc2ccc(O)cc2)cc1Br	nt	nt	nt	-0.56
Cc1ccc(CN2CCN(CC(=O)NCc3ccc(Cl)cc3)C2=O)cc1	-18	5	0	-4*
C=CCn1c2ccccc2c2nnc(SCC(=O)Nc3c(C)n(C)n(-c4ccccc4)c3=O)nc21	-2	-13	1	3.8*
Cc1onc(-c2ccccc2Cl)c1C(=O)Nc1sc2c(c1C#N)CCC2	48	-19	-2	-5.4*
O=C(N1CCN(c2cccc(Cl)c2)CC1)C1(S(=O)(=O)c2ccc(Cl)cc2)CC1	2	-7	1	-4.7*
Cc1ccc(Cl)cc1N1CCN(C(=O)C2(S(=O)(=O)c3ccc(Cl)cc3)CC2)CC1	-7	-5	0	-6.1*
SMILES	CD11b adhes inh	Ecoli WT expand	Mac1 fbg enh	Cav32 inh
CCOc1ccc(S(=O)(=O)N2CCN(c3ccc(C)cc3C)CC2)cc1	61	-24	-3	-4.7
Cc1ccc(NC(=O)CC2S/C(=N/c3nccs3)N(C)C2=O)c(C)c1 (centres undefined)	-15	-5	-3	0.38
Cc1cccc(-c2nc(CN3CCCC(C(=O)NC4CCCCCC4)C3)c(C)o2)c1 (centres undefined)	nt	9	nt	-6.9*
CCOC(=O)C1=C(C)NC(=O)NC1c1cccc(OC)c1OCc1ccccc1Cl (centres undefined)	-10	-10	-1	-0.017
Cc1ccc(NC(=O)C(OC(=O)c2ccc(C=O)cc2)c2ccccc2)cc1Cl (centres undefined)	61	nt	5	nt
CCCCCCc1cc2cc(S(=O)(=O)c3ccc(F)c(Cl)c3)c(=O)oc2cc1O	99	nt	-8	nt
CCCCCCCCC[n+]1cccc2c3ccccc3ccc21	106*	70*	-10	-2.7
O=C(Nc1nnc(-c2ccc3c(c2)CCCC3)o1)c1ccc(Cl)cc1Cl	104	1	-13	-3.2*
COC(=O)C1=C(N)Oc2cc(C)n(CCN3CCOCC3)c(=O)c2C1c1cccnc1 (centres undefined)	5	1	-3	0.67
O=C(NC1CCCCC1)c1cccc(COCC(F)(F)F)c1	nt	nt	nt	0.0081
CCc1nc2ccccc2c(=O)n1NC(=O)c1c(O)c2cccc3c2n(c1=O)CCC3	1	0	4	-6.1*
COc1cccc(CN(Cc2ccco2)C(c2ccc(F)cc2)c2nnnn2C(C)(C)C)c1 (centres undefined)	10	-1	-2	-1.8
O=C1N[C@@H](Cc2ccccc2)C(=O)N2[C@@H]1C[C@]1(Br)c3ccccc3N(S(=O)(=O)c3ccccc3)[C@H]21	nt	nt	nt	-2.4
Cc1ccc2c(c1)COc1c3ccc(C(=O)NC(C)C)cc3nn1-2	nt	nt	nt	-0.96
CCC(=O)n1nc(NCc2ccccc2OC)nc1NCc1ccccc1OC	-8	-25	8	-7.9*
COc1ccc(Cn2c(SCc3ccccc3C)nc3cc(OC)c(OC)cc3c2=N)cc1	-3	11	135*	0.061
Cc1ccc2nc(SCC(=O)N3c4ccccc4CC3C)c(C)cc2c1 (centres undefined)	-17	-13	-8	-2
Oc1cccc2ccc(Nc3ccccn3)nc12	42	100*	-4	0.95
CCOC(=O)N1CCN(C(=O)CSCC(=O)Nc2nc(-c3cccs3)cs2)CC1	nt	nt	nt	-1.4
C=CCc1cccc(C2Nc3ccccc3C(=O)N2O)c1O (centres undefined)	29	48	8	-9.8*
CCC(=O)NC(=S)NNC(=O)c1ccc([N+](=O)[O-])cc1	nt	28	nt	-0.39
O=C(CSc1nn(-c2ccccc2)c(=S)s1)NC(=O)NCc1ccco1	12	-7	-4	-3.2
N#Cc1nc(Cc2ccccc2)oc1NCc1ccccc1	nt	nt	nt	-5.4*
Cc1ccc(-c2cc(C(F)F)n3ncc(C(=O)Nc4c(C)nn(Cc5ccccc5Cl)c4C)c3n2)cc1	nt	-7	nt	-1.5
CC(C)(C)NS(=O)(=O)c1ccc2nc(NC(=O)Cc3cccs3)sc2c1	-7	12	-1	-4.2*
SMILES	CD11b adhes inh	Ecoli WT expand	Mac1 fbg enh	Cav32 inh
COc1ccc(N(CC(=O)Nc2cccc(C(=O)O)c2)S(=O)(=O)c2c(C)noc2C)cc1	nt	0	nt	-0.49
Cc1ccccc1NC(=S)NCCC(c1ccccc1)c1ccccc1	9	-9	-5	-4.4*
FC(F)(F)c1cnc(NNC(=S)Nc2ccccc2Cl)c(Cl)c1	100*	nt	-10	nt
O=C(COC(=O)CC12CC3CC(CC(C3)C1)C2)Nc1ncc(Cl)cc1Cl	9	-8	2	-5.9*
O=C(NCc1ccc(F)cc1)c1noc2c1CCCCC2	-8	-6	-4	-4.5
Cc1ccc(N(C(=O)Cn2nnc3ccccc32)C(C(=O)NCc2ccccc2)c2ccccn2)cc1 (centres undefined)	-1	nt	-1	nt
C=CCN(c1cccc(C(F)(F)F)c1)S(=O)(=O)c1cccc(C(=O)OCC(=O)NCCC)c1	4	nt	-4	nt
COc1ccc(S(=O)(=O)Nc2ccccc2OC)cc1C	-12	-3	2	-0.048
CN(C)c1ccc(C=C2C(=O)OC(C)(C(C)(C)C)OC2=O)cc1 (centres undefined)	-1	0	-2	0.4
Cc1cc(NC(=O)CCCSc2nc(-c3ccco3)cc(C(F)(F)F)n2)n(-c2ccccc2)n1	nt	nt	nt	-4.3*
CCOC(=O)C(C)Sc1nnc(NC(=O)c2ccc(C)c([N+](=O)[O-])c2)s1 (centres undefined)	66*	nt	-5	nt
COc1ccccc1-c1noc(CCC(=O)Nc2cccc(C(F)(F)F)c2)n1	nt	-8	nt	-7.6*
Cc1onc(-c2ccccc2)c1C(=O)Nc1cccc(OC(C)C)c1	-43	-1	5	-0.99
